# For some of these results: Measured potencies and affinities stand elsewhere.
# How the values were obtained:
# Parameters in all cases: scale not given: direction of the effect not stated beside the values
# [1] = target: Protein translocase subunit SecA (Escherichia coli (strain K12)) (UniProt P10408); assay: Assay to Identify E. coli SecA ATPase Inhibitors; format: functional; conditions: 30 µM
# [2] = target: T1, Ubiquitin-activating enzyme e1, putative (Leishmania donovani (strain BPK282A1)) (UniProt E9BSI1); assay: Leishmania donovani Ubiquitin Activating Enzyme (LdE1); format: functional; conditions: 30 µM
# T1 sequence (whole entry): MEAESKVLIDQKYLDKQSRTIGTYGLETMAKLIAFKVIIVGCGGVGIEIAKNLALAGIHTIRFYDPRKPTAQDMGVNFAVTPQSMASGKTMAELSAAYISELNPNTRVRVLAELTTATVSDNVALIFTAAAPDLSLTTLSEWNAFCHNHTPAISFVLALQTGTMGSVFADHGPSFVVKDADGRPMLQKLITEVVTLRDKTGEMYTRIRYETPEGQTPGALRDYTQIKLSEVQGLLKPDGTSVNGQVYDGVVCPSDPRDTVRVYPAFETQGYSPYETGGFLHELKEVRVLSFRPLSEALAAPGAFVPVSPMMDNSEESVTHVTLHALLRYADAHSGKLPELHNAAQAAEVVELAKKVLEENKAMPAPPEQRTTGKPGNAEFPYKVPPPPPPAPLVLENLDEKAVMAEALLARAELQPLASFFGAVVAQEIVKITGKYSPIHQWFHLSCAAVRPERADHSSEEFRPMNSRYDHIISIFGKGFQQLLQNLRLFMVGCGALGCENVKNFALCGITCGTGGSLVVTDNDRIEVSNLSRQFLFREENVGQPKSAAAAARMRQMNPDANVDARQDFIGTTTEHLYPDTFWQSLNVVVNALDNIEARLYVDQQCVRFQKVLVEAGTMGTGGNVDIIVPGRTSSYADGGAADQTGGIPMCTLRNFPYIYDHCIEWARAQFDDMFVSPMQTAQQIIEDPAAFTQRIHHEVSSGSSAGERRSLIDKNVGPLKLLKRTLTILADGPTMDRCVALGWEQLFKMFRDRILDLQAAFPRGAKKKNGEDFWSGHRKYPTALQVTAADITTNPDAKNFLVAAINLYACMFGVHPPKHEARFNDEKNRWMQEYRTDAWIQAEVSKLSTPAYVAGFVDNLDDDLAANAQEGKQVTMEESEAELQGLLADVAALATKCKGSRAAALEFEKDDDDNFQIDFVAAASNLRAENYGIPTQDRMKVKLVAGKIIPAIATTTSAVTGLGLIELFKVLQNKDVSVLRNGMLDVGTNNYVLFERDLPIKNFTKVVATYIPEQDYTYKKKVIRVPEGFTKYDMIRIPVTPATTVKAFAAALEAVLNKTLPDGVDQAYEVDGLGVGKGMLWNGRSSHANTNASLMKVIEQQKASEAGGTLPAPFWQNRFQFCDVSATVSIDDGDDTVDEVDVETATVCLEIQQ
# [3] = target: AMP-activated protein kinase, AMPK (Homo sapiens) (UniProt P54646+O43741+P54619+Q9UGJ0+Q9Y478+Q13131+Q9UGI9); assay: AMP-dependent Kinase enzyme assay. An in vitro enzyme assay that detects ADP turnover that is directly proportional to AMPK activity. This uses naive AMPK that is activated during the assay with MK-8722; format: functional; conditions: 30 µM
# [4] = target: Sialic acid-binding Ig-like lectin 9 (Homo sapiens) (UniProt Q9Y336); assay: Hs-Siglec9 ALPHAscreen SOP 20170721; conditions: 10 µM
# Sequence of Sialic acid-binding Ig-like lectin 9 (Homo sapiens) (Q9Y336 whole entry): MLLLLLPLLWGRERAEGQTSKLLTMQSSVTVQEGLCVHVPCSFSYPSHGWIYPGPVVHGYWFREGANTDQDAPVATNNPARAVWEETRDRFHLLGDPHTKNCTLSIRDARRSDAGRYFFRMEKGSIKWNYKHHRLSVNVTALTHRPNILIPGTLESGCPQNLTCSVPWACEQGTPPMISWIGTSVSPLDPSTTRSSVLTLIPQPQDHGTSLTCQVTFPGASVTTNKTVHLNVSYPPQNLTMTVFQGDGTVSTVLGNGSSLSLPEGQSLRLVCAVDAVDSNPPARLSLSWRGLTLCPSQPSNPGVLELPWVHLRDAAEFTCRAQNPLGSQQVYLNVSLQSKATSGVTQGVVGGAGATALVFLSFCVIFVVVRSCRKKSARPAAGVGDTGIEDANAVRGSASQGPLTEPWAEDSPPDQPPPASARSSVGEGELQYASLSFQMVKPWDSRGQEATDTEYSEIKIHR
# Trypanosoma cruzi = assay: Trypanosoma cruzi phosphomannomutase and mannose-1-phosphate guanylyltransferase assay; format: functional; conditions: 10 µM
# [5] = target: T2, Arginase-2, mitochondrial (Homo sapiens) (UniProt P78540); assay: in vitro enzyme assay to detect the production of urea directly proportional to the activity of Arginase II; format: functional; conditions: 33.3 µM; note: in the data most compounds retested in dose-response had high values
# T2 sequence (whole entry): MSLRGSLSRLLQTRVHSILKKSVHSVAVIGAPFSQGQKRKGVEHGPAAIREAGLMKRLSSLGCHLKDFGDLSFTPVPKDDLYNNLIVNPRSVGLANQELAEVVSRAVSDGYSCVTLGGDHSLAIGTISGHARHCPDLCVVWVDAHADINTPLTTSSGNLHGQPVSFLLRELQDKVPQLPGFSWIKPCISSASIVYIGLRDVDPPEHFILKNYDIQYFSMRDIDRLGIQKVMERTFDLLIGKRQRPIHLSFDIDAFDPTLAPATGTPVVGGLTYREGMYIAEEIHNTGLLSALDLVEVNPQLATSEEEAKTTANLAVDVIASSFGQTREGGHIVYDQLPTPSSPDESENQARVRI
# [6] = target: T3, Proteasome subunit beta (Trypanosoma cruzi) (UniProt O96673); assay: Trypanosoma cruzi proteasome chymotrypsin-like activity (TcProtChymo) assay.; note: in the data most compounds retested in dose-response had high values; format: functional; conditions: 9.37 µM
# T3 sequence (whole entry): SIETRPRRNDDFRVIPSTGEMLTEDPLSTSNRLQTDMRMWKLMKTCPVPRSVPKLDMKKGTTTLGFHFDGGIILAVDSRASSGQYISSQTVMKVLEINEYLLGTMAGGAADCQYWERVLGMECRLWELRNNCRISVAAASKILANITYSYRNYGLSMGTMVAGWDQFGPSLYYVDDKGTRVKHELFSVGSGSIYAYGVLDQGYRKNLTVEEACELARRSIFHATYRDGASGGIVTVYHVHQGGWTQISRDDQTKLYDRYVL
# Homo sapiens = species on record: Homo sapiens; assay: To identify inhibition of the IFN signalling (Jak-Stat) pathway via expression of an eGFP reporter gene under the control of an IFN-stimulated response element (ISRE) containing MxA promoter.; format: functional; conditions: 30 µM
# [7] = target: T4, Tyrosyl-tRNA synthetase, putative (Trypanosoma cruzi (strain CL Brener)) (UniProt Q4DSP6); assay: Trypanosoma cruzi tyrosyl tRNA synthetase (TcYRS) _High Tyrosine SOP; format: functional; conditions: 30 µM; note: in the data most compounds retested in dose-response had high values
# T4 sequence (whole entry): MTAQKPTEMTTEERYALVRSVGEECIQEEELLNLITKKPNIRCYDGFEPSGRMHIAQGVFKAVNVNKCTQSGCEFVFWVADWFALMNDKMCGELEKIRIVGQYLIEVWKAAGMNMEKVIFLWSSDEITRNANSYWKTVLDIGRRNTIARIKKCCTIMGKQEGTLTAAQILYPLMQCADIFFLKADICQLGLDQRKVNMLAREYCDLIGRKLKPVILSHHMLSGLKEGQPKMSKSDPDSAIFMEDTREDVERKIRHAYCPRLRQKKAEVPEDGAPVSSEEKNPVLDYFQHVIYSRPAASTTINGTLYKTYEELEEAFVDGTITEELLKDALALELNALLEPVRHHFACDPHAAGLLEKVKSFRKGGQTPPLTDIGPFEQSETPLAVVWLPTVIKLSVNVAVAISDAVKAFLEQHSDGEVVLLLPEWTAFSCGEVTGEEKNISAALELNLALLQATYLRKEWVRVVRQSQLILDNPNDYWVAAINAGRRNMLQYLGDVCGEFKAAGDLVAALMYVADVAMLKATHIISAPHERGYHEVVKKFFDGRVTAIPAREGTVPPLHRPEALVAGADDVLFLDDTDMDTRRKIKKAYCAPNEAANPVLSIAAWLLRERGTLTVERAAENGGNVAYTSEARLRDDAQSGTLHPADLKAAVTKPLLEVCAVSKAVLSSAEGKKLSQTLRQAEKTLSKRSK
# [8] = target: T4, Tyrosyl-tRNA synthetase, putative (Trypanosoma cruzi (strain CL Brener)); assay: Trypanosoma cruzi tyrosyl tRNA synthetase (TcYRS) SOP; format: functional; conditions: 30 µM
# [9] = target: Chromo domain-containing protein 1 (Saccharomyces cerevisiae (strain ATCC 204508 / S288c) (Baker's yeast)) (UniProt P32657); assay: ScCHD-1 Enzyme Inhibition Assay; format: functional; conditions: 30 µM; note: in the data most compounds retested in dose-response had high values
# Sequence of Chromo domain-containing protein 1 (Saccharomyces cerevisiae (strain ATCC 204508 / S288c) (Baker's yeast)) (P32657 whole entry, the tested form may be a part): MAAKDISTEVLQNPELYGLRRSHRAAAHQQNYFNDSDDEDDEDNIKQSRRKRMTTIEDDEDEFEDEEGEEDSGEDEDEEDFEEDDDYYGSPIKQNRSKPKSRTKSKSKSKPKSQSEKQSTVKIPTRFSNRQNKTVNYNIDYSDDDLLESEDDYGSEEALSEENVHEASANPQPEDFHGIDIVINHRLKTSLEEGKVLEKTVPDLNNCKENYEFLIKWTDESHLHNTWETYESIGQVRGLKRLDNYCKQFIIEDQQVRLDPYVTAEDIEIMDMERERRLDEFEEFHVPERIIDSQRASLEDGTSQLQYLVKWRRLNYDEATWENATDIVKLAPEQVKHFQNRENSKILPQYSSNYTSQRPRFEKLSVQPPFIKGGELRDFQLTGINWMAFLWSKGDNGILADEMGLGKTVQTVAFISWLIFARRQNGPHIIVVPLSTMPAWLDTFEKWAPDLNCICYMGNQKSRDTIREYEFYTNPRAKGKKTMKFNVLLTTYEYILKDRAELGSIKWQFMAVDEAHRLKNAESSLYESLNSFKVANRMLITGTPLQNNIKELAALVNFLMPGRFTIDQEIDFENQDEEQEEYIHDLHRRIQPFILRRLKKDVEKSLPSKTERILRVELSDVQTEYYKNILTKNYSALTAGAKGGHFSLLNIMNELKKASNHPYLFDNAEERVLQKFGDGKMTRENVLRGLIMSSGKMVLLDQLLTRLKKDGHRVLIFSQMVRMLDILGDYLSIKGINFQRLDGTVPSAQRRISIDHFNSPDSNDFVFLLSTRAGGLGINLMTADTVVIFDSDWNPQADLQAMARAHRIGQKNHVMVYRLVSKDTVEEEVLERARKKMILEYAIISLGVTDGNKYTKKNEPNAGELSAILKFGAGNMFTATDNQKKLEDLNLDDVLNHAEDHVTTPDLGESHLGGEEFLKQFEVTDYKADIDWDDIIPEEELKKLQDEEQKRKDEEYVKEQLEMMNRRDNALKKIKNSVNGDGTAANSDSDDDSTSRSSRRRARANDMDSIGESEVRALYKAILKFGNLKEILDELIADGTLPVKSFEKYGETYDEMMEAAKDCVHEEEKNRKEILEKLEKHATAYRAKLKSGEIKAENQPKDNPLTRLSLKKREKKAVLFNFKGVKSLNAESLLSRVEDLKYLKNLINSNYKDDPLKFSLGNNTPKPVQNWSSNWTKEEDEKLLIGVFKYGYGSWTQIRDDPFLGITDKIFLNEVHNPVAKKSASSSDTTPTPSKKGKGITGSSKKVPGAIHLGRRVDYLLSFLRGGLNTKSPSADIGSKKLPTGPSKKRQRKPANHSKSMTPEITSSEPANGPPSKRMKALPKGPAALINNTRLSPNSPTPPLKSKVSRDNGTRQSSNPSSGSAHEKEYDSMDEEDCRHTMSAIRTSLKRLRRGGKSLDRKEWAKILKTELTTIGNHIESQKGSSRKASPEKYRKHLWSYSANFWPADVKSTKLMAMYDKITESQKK
# Sequence of Protein translocase subunit SecA (Escherichia coli (strain K12)) (P10408 whole entry): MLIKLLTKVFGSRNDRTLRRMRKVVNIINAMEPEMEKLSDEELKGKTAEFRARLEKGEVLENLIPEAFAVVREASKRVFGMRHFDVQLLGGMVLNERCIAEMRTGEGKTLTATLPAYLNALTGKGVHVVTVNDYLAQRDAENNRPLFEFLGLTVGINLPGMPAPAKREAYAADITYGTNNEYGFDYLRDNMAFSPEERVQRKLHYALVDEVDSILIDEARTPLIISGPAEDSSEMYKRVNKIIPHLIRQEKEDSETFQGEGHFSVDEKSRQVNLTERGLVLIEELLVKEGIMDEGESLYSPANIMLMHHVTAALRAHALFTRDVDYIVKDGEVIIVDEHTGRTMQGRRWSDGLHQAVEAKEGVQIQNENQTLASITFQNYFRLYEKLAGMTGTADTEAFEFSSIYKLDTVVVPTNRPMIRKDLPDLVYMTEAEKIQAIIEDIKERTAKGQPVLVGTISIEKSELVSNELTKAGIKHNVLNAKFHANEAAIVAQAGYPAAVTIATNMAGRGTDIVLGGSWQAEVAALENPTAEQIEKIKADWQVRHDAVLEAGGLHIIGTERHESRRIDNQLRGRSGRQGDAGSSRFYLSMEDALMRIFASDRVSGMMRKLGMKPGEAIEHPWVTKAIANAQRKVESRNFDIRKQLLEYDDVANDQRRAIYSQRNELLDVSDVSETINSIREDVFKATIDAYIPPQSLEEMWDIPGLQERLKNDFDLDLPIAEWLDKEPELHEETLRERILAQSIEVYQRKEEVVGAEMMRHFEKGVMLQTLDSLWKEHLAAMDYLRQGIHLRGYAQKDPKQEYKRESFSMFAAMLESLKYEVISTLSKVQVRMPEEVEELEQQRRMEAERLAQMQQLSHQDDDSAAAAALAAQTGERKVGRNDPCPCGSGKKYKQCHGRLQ
SMILES,Percent Effect [1] [%],Percent Effect [2] [%],Percent Effect [3] [%],Percent Effect [4] [%],Percent Effect (Trypanosoma cruzi) [%],Percent Effect [5] [%],Percent Effect [6] [%],Percent Effect (Homo sapiens) [%],Percent Effect [7] [%],Percent Effect [8] [%],Percent Effect [9] [%]
c1ccc(Cn2cc3c(n2)C(CNCc2ccco2)OCC3)nc1 (configuration not stated),-3.96,2.7,0.188,3.43,-4.49,4.17,2.79,-8.58,4.95,11,-1.79
O=C(NCCN1CCc2ccccc2C1)c1scnc1Cl,-2.6,13.2,-2.29,-8.63,6.26,-3.24,18,6.79,-6.4,23.5,-6.08
Cc1ccc2c(c1)CCC21CCN(C(=O)CO)CC1,-2.81,5.2,-0.185,17.2,6.79,-20.7,12.8,15.4,4.3,6.17,-7.19
O=C(NCc1nncn1-c1ccccc1)C1CC(=O)N(CC2CC2)C1 (configuration not stated),-6.4,5.41,-8.14,7.22,-3.3,24.4,-0.901,8.14,3.45,3.7,-2.19
CC(=O)NC1CCCN(C(=O)c2ccc(Br)cc2O)C1 (configuration not stated),-4.72,8.11,-9.01,7.98,-2.92,1.6,5.95,3.4,6.4,16.1,-2.5
O=C(c1ccco1)N1CCOCC2(CCN(C3CCOCC3)C2)C1 (configuration not stated),-0.734,1.33,-1.65,3.4,-7.47,-2.29,7.95,2.53,0,5.13,-6.06
c1ccc(OCCN2CCCC(c3noc(C4CC4)n3)C2)cc1 (configuration not stated),-8.89,0,3.25,-3.02,-3.02,-1.56,10.1,6.37,-4.92,1.24,-2.68
Cc1nn(C)c(Cl)c1C(=O)NCC(c1ccsc1)N(C)C (configuration not stated),-3.36,17.7,-4.46,-7.25,7.65,1.14,4.18,-12.9,5.42,16.5,-6.9
CSCC(=O)N1CCCN(c2ccccc2C)CC1,-7.55,2.7,-2.83,-3.96,-5.18,-0.248,1.8,4.54,1.07,6.17,-3.91
c1cnc2c(c1)cc([C@H]1CCCO1)n2CCN1CCOCC1,-4.11,9.46,14.2,5.59,-0.593,-5.8,3.9,3.93,1.07,11.7,-13.8
O=C1CC[C@H]2CN(Cc3ccc(Cl)s3)CC[C@H]2N1CCc1c[nH]cn1,-2.35,5.48,2.32,10.8,4.37,-1.6,11.9,34.2,3.12,8.64,-0.239
CCS(=O)(=O)N1CCc2c(cccc2NC(=O)NCCOC)C1,-5.83,5.26,6.05,2.98,-0.0974,-2.37,7.77,8.27,4.25,13,-5.11
CC(NC(=O)CCc1cccs1)c1nnc2n1CCC2 (configuration not stated),-4.31,2.7,-7.36,7.21,1.95,-0.554,7.18,-0.332,5.94,18.3,1.69
Cc1cccc(CN2C[C@@H]3CN(C(=O)NC(C)C)C[C@@H]3C2=O)c1,0.524,5.2,3,7.17,-1.87,-35.9,11.2,-7.06,6.45,13.6,1
CNC(=O)CS(=O)(=O)C1CCN(S(=O)(=O)c2c(F)cccc2F)CC1,-2.05,-2.74,6.92,0.634,5.68,-1.82,3.9,-17.8,1.07,0,-1.05
Cn1cc(C2COC3(CCN(C(=O)Cn4cccn4)CC3)C2)cn1 (configuration not stated),-2.57,13.5,-8.57,-2.55,2.25,2.23,24,3.24,4.32,17.9,2.16
CCn1nc(-c2ccccc2F)ccc1=O,-4.01,0,-2.64,-3.3,-9.29,-12.7,4.55,11.8,-1.07,8.64,-2.39

# From ChEMBL document CHEMBL3988442, “University of Dundee, Small-Polar-MMV Screening Library” (2021)
